# In the library only some 7.9% were active in any assay of this set; here they are far more common.
# Marburg entry inh – qHTS for inhibitors of binding or entry into cells for Marburg Virus; AID 540276, 2011; Potency, µM (highest dose often 37.8 µM), for inactives: at the highest dose activity change, negative = inhibition, actives largely listed as inhibitors; hit rate 1.8% among 300,000; Marburg virus pseudotyped entry inhibition, cell reporter; calls by dose curve; tested in HEK293 cells; note: potency is the fitted concentration of half-maximal effect
# HCMV antiviral – qHTS Assay for inhibitors of the human cytomegalovirus (HCMV); hit rate 4.5% among 410,000; HFF cells, HCMV-luciferase reporter, 72 h; stronger effect = lower value; activity change, negative = inhibition, % at 57.5 µM; in the data active = activity change below about -60%; inconclusive = no clear call, values can overlap the other calls; inactive = above about -39%
#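 Luciferase read-out from HCMV-luciferase-infected HFFs (MOI 1 PFU/cell) 72 h post infection at 37C; compounds added after 16 h cell attachment; activity normalized between buffer-only basal and Salinomycin (10uM) inhibitor controls.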
# FMDV inh – High Throughput Screening for Foot and Mouth Disease Virus Antivirals; FMDV antiviral cell-based qHTS; hit rate 1.2% among 410,000; Potency, µM (titrated, usually from 57.9 µM), without a hit: at the highest dose activity change, negative = inhibition, most hits filed as inhibitors; calls by dose curve; tested in HEK293T cells; note: read-out not given here; potency is the fitted concentration of half-maximal effect; nearly all actives have a fitted effect of over 45% in size
# HCV inh – qHTS Assay for Inhibitors of Hepatitis C Virus (HCV). Huh7.5.1 HCVcc-Cre infection, luciferase reporter, 44 h. Potency, µM (titrated, usually from 41.8 µM), for the others: at the top dose activity change, negative = inhibition, hits mostly inhibitors. hit rate 3.4% among 340,000. AID 651820, 2012; active = well fitted inhibition curve with a large enough effect; inconclusive = small, poorly fitted or top-dose-only effect, or another doubt; inactive = no such curve, though single readings can be large or run the other way; note: potency is the fitted concentration of half-maximal effect
#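 Reporter virus HCVcc-Cre (~0.5 moi) infects cells exposed to compound; seeding density 1,000 cells/well with 4 h settling beforehand. Luminescence, 15 sec read, taken 44 h post-infection following a 15 min RT substrate incubation.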
# Lassa entry inh – qHTS for Inhibitors of binding or entry into cells for Lassa Virus; Lassa virus pseudotype entry inhibition, cell reporter; Potency, µM (series often up to 37.9 µM), for inactives: at the top dose activity change, negative = inhibition, most hits filed as inhibitors; hit rate 1.2% among 300,000; calls by dose curve; tested in HEK293 cells; note: potency is the fitted concentration of half-maximal effect; nearly all actives have a fitted effect of over 50% in size
# * hit, by the source's call; u = inconclusive; x = not tested or not shown; [ ] = another dose, or the depositor's remark. % is set by controls: 0 for no effect and ±100 for the full control effect.
SMILES,Marburg entry inh,HCMV antiviral,FMDV inh,HCV inh,Lassa entry inh
Cc1ccc(C(=O)O/N=C(\N)c2ccccn2)c(C)c1,0.631µM*,-69.5*,0.891µM*,u,0.794µM*
CCn1c(=O)c2c(nc3n2CCN3c2ccccc2)n(C)c1=O,u,-74.9*,-11.5%,u,12.8%
CN(C)C1CN(Cc2cn(Cc3ccc(C(F)(F)F)cc3)nn2)S(=O)(=O)C1 (centres undefined),x,-12.9,-16.1%,x,x
CC1=Nc2cc(C(=O)NC3CCCC3)ccc2Sc2ccc(Cl)cc21,x,-72.0*,-25.4%,x,u
COc1ccc(C2=NN(C(=O)c3cccs3)C(c3ccccc3OC)C2)cc1OC (centres undefined),u,-38.4,-14.9%,10µM*,u
COCC(=O)Nc1cc(C(=O)N2CCC(c3ccccc3)CC2)cc2nc(-c3ccccc3)n(C)c12,x,x,21.8%,x,x
Cc1nc(-c2ccccn2)nc(SCC(=O)c2ccccc2)c1Cl,u,-82.3*,u,-74.4%,u
O=S(=O)(c1ccc(OCC2CO2)cc1)c1ccc(OCC2CO2)cc1 (centres undefined),x,-68.4*,-6.1%,-14.4%,x
Cc1ccc(NC(=O)/C(C#N)=C(\N)C(Cl)(Cl)Cl)nc1,-20.0%[46.1 µM],x,-67.2%,10µM*,u
COc1ccc(CN2C(=O)C(NC(=O)c3ccccc3C)(C(F)(F)F)N=C2c2ccccc2)cc1 (centres undefined),u,-102.7*,-23.0%,x,u
CC(=O)c1cc2c(cc1NC(=O)c1c(C)nn(-c3ccc(C)cc3)c1-n1cccc1)OCO2,x,u,-7.9%,x,9.8%[46.1 µM]
CCOC(=O)[C@]12Cc3cc(C)ccc3[C@H]1N(CCC(=O)OC)C(=O)c1cc(OC)ccc12,x,-108.9*,31.6µM*,x,x
Cn1cccc1C(=O)OCc1csc(-c2ccccc2)n1,u,261.0,-5.5%,-21.6%,u
CCCN(CCC)Cc1c(C(=O)N/N=C/C(C)=C\c2ccco2)nnn1-c1nonc1N,4.47µM*,u,13.0%,8.91µM*,u
COC(=O)c1sccc1S(=O)(=O)N1CCN(c2cccc(C)c2C)CC1,x,-0.4,-23.5%,x,u
OC(CNCc1ccc(F)cc1)(c1ccc(F)cc1)c1ccc(F)cc1,u,41.1,u,u,0.2%
c1ccc2c(-c3c[nH]c4ccccc34)c3ccccc3nc2c1,u,-90.5*,-35.5%,u,-7.1%
O=C1NC[C@@H](Cc2cccc3ccccc23)N(CC2CCCCC2)C1=O,x,-4.4,9.1%,-8.9%,x
COc1ccc(S(=O)(=O)NCCc2sc3nc(-c4ccc(C)cc4)nn3c2C)cc1C,x,-93.5*,4.4%,x,-33.7%[46.1 µM]
CCOC(=O)COc1cc([N+](=O)[O-])cc2cccnc12,15.7%[46.1 µM],-29.2,-11.4%,6.4%,17.3%[46.1 µM]
O=C(c1ccc(Cl)cc1)N(c1ccccn1)C1CCCCC1,9.4%[46.1 µM],78.0,-12.9%,10.0%,-1.6%
CCN(CC)c1ccc(NC(=O)c2ccco2)cc1,u,21.0,-23.2%,5.1%,u
COC(=O)[C@@H]1CCCN1C(=O)c1c(OC)cc(=O)n2c1CCN(Cc1ccc(C)o1)CC2,x,x,0.4%,x,x
COc1ccc(C2C(=O)N(C3CCCCC3)CC(=O)N2CCc2ccc(OC)c(OC)c2)cc1 (centres undefined),x,2.0,-4.6%,x,4.4%[46.1 µM]
COc1cccc(Cn2c3ccc(NC(=O)CCc4ccc(F)cc4)cc3c(=O)n2C)c1,x,-85.2*,-26.2%,x,x
SMILES,Marburg entry inh,HCMV antiviral,FMDV inh,HCV inh,Lassa entry inh
O=C(c1cnsn1)N1CCOc2ccc(C(O)C(c3ccccc3)c3ccccc3)cc2C1 (centres undefined),x,x,-18.2%,x,x
COC(=O)C1=C(C)NC(=O)/C1=C\c1cc(C)n(-c2ccccc2C)c1C,-3.7%,-27.6,-0.9%,u,u
CCn1cc(CN2CCc3c([nH]c4ccccc34)C2c2ccc(F)c(OC)c2)c(C)n1 (centres undefined),u,3.0,-23.7%,-24.3%,-0.2%[46.1 µM]
COc1ccc(Cl)cc1NC(=O)c1ccco1,1.3%,-4.7,-10.3%,11.2µM*,0.2%
COc1cccc(Nc2ncc3nc(CCc4ccccc4)c(=O)n(C[C@H]4CCCO4)c3n2)c1,x,x,-20.5%,x,x
CCOc1c(Br)cc(C(N)=O)cc1OCc1ccccc1,u,-9.6,20.8%,u,11.6µM*
COc1ccc(N/C=C(\C#N)c2ccc(OCCCF)cc2)cc1,u,-91.2*,3.7%,u,-4.2%

# Screening results: PubChem, National Center for Advancing Translational Sciences (NCATS)
